Results reported in PubChem BioAssay (NCI).
This is part of a sample that, as a whole, favours compounds with a hit. Of some 79,000 tested, about 15% had one in any assay. Calls of active or inactive are those of the source. Rule as the data show it: active = growth inhibition above about 70%; inactive = the rest.

How the values were obtained:
[1] = NCI Yeast Anticancer Drug Screen. Data for the rad52 strain (AID 147);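 also: 0% = growth of vehicle-treated control cultures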; conditions: S. cerevisiae rad52 mutant growth inhibition, hits give high values
In short: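 The repair-mutant yeast strain was incubated with compounds, then growth was read and inhibition derived relative to vehicle.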

[2] = NCI Yeast Anticancer Drug Screen. Data for the rad50EPP+ strain (AID 151);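 also: 0% = growth of vehicle-treated control cultures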; conditions: S. cerevisiae rad50 mutant strain, hits give high values
In short: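 Vehicle-normalised growth inhibition; rad50EPP+ yeast strain, altered in DNA damage repair, compound-treated.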

[3] = NCI Yeast Anticancer Drug Screen. Data for the mgt1 strain (AID 153); conditions: S. cerevisiae mgt1 mutant growth inhibition, hits give high values
In short: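 Vehicle-normalized growth inhibition is determined in mgt1 yeast, a strain selected for a defined alteration in DNA repair or cell cycle control.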

[4] = NCI Yeast Anticancer Drug Screen. Data for the rad50 strain (AID 155);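 also: 0% = growth of vehicle-only cultures of the same strain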; conditions: S. cerevisiae rad50 strain growth inhibition, hits give high values
In short: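 Genetically altered yeast (DNA repair pathway); compound treatment; growth inhibition vs vehicle ctrl.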

[5] = NCI Yeast Anticancer Drug Screen. Data for the mec2-1 strain (AID 157); conditions: S. cerevisiae mec2-1 strain, hits give high values
In short: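 Mutant yeast (mec2-1) grown with compound; growth inhibition relative to vehicle control reported.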

[6] = NCI Yeast Anticancer Drug Screen. Data for the rad14 strain (AID 159);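 also: 0% = growth of vehicle-treated control cultures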; conditions: S. cerevisiae rad14 strain growth inhibition, hits give high values
In short: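 Test compounds were applied to a repair-deficient yeast strain. Its growth was then compared with that of cultures given vehicle alone, and inhibition was expressed relative to those controls.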

[7] = NCI Yeast Anticancer Drug Screen. Data for the sgs1 mgt1 strain (AID 161);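 also: 0% = growth of cultures given vehicle only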; conditions: S. cerevisiae sgs1 mgt1 strain, hits give high values
In short: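 Compounds are added to genetically altered yeast, and growth is compared with cultures given vehicle alone to give percent inhibition.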

[8] = NCI Yeast Anticancer Drug Screen. Data for the cln2 rad14 strain (AID 165);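 also: 0% = growth equal to vehicle treated cultures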; conditions: S. cerevisiae cln2 rad14 strain, hits give high values
In short: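 Readout is yeast growth inhibition versus vehicle-treated controls, using a strain with cln2 and rad14 alterations exposed to compound.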

[9] = NCI Yeast Anticancer Drug Screen. Data for the bub3 strain (AID 167); conditions: S. cerevisiae bub3 mutant strain, hits give high values
In short: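 Yeast carrying a defined mutation is treated with each compound, and growth is compared with that of vehicle-exposed cells to give inhibition.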

[10] = NCI Yeast Anticancer Drug Screen. Data for the wt2 strain (AID 169);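 also: 0% = growth of vehicle-treated yeast cultures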; conditions: S. cerevisiae wt2 strain growth inhibition, hits give high values
In short: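 Against vehicle-treated controls, the growth of yeast exposed to each compound was compared, and the inhibition was recorded.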

[11] = NCI Yeast Anticancer Drug Screen. Data for the mlh1 strain (AID 171);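 also: 0% = growth of vehicle-treated control cultures of the same strain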; conditions: S. cerevisiae mlh1 strain growth inhibition, hits give high values
In short: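 Measured: yeast growth. Reference: vehicle-treated controls. Organism: strain with a defined alteration affecting DNA damage repair or cell cycle control, treated with compound.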

[12] = NCI Yeast Anticancer Drug Screen. Data for the sgs1 strain (AID 173);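 also: 0% = growth of vehicle-only control cultures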; conditions: S. cerevisiae sgs1 mutant, hits give high values
In short: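 Each compound was added to cultures of the altered yeast strain. Growth was recorded, and inhibition was derived by comparison with vehicle controls.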

[13] = NCI Yeast Anticancer Drug Screen. Data for the mlh1 rad18 strain (AID 175); conditions: S. cerevisiae mlh1 rad18 strain growth inhibition, hits give high values
In short: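 Genetically defined yeast (DNA repair-deficient) exposed to compounds; growth inhibition determined relative to vehicle.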

[14] = NCI Yeast Anticancer Drug Screen. Data for the rad18 strain (AID 177); conditions: S. cerevisiae rad18 mutant growth inhibition, hits give high values
In short: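 Vehicle-treated cultures served as the baseline for scoring compound-induced growth inhibition in DNA-repair-mutant yeast.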

[15] = at 5.0 µM (retest, dose inferred, filed as 0.5)
[16] = at 50.0 µM (retest, dose inferred, filed as 5.0)

Measured: growth inhibition

CCCCN1C(=O)N(c2ccc(OCC)cc2)C2N(CCCC)C1C(C)(C)C2(C)C (stereo not drawn)
active: [1]; at 100.0 µM 86% | [4]; at 100.0 µM 84% | [6]; at 100.0 µM 72% | [7]; [16] 82% | [10]; at 100.0 µM 91% | [11]; at 100.0 µM 79% | [12]; at 100.0 µM 95% | [13]; [16] 84% | [14]; at 33.0 µM 74% | [14]; at 100.0 µM 93%
inactive: [1]; at 1.2 µM -6% | [1]; at 3.7 µM -13% | [1]; at 11.0 µM 3% | [1]; at 33.0 µM 30% | [2]; at 1.2 µM -7% | [2]; at 3.7 µM -6% | [2]; at 11.0 µM 7% | [2]; at 33.0 µM 19% | [2]; at 100.0 µM 30% | [3]; at 1.2 µM -4% | [3]; at 3.7 µM -7% | [3]; at 11.0 µM -6% | [3]; at 33.0 µM -7% | [3]; at 100.0 µM 5% | [4]; at 1.2 µM -17% | [4]; at 3.7 µM -18% | [4]; [15] 0% | [4]; at 11.0 µM 9% | [4]; at 33.0 µM 35% | [4]; [16] 50% | [4]; at 50.0 µM 49.6% | [5]; at 1.2 µM -5% | [5]; at 3.7 µM -4% | [5]; [15] 4% | [5]; at 11.0 µM -5% | [5]; at 33.0 µM -5% | [5]; [16] 62% | [5]; at 50.0 µM 19.9% | [5]; at 100.0 µM 22% | [6]; at 1.2 µM -1% | [6]; at 3.7 µM -6% | [6]; at 11.0 µM -6% | [6]; at 33.0 µM 15% | [7]; [15] 12% | [7]; at 50.0 µM 65.3% | [8]; [15] -3% | [8]; [16] 13% | [8]; at 50.0 µM 21.1% | [9]; at 1.2 µM -9% | [9]; at 3.7 µM -7% | [9]; [15] -2% | [9]; at 11.0 µM -12% | [9]; at 33.0 µM -11% | [9]; [16] 24% | [9]; at 50.0 µM 27.9% | [9]; at 100.0 µM 25% | [10]; at 1.2 µM -3% | [10]; at 3.7 µM 4% | [10]; at 11.0 µM 12% | [10]; at 33.0 µM 26% | [11]; at 1.2 µM -6% | [11]; at 3.7 µM -11% | [11]; at 11.0 µM -9% | [11]; at 33.0 µM -3% | [12]; at 1.2 µM -2% | [12]; at 3.7 µM -2% | [12]; at 11.0 µM 20% | [12]; at 33.0 µM 57% | [13]; [15] 13% | [13]; at 50.0 µM 54.1% | [14]; at 1.2 µM -7% | [14]; at 3.7 µM 0% | [14]; at 11.0 µM 27%
